# HIF-2a block: HIF-2a reporter inhibitors, primary screen, luminescence, 786-0 RCC cells; hit rate 0.72% among 360,000; 786-0 RCC cells HIF-2a reporter, luciferase luminescence, overnight; inhibition, % at 18.8 µM;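 active = inhibition of the luminescence signal of 40% or more relative to plate controls, in a single-dose primary screen at 18.75 µM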
# TRPM1 prom inh: inhibitors of MITF-dependent TRPM1 promoter reporter, primary screen, cell-based, SK-MEL-5, single point, luciferase | SK-MEL-5 TRPM1 promoter luciferase, 24 h | inhibition, % at 12.5 µM | hit rate 0.83% among 330,000 | AID 488899, 2010;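 active = mean inhibition across replicates of 60% or more, whatever share of single replicates reaches that level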
# Shn3 inh set2: reduction of Shn3 3'UTR firefly luciferase signal, primary screen, Schnurri-3 inhibitor project, cell-based, Clone20 osteoblasts, set 2; inhibition, % at 12.5 µM; Clone20 osteoblast Shn3 3'UTR firefly luciferase, 24 h; hit rate 0.52% among 360,000; AID 588674, 2011;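 active = mean inhibition of at least 75% with every replicate also reaching 75%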;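 note: 0% = median of neutral control wells and 100% = pilot-screen positive control compound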
# LMP1 NFkB inh: EBV LMP1-driven NF-kappaB luciferase reporter inhibitors, primary screen, cell-based, luminescence, single point | LMP1-induced NF-kappaB luciferase reporter cells | inhibition, % at 12.5 µM | hit rate 0.69% among 350,000 | AID 504558, 2011; in the data active = inhibition above about 41%;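 note: 0% = neutral control wells and 100% = reference inhibitor control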
# Peg3 promoter: Peg3 promoter-driven luciferase inhibitors, primary screen, cell-based, HeLa, luciferase luminescence | HeLa PEG-Prom luciferase reporter, overnight | inhibition, % at 20 µM | hit rate 1.7% among 360,000 | AID 588405, 2011;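 active = inhibition of at least 50% at 20 µM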
# PAX8 inh HTS: inhibitors of PAX8-driven TPO luciferase reporter, primary screen, RMG-I cells, single concentration | SteadyGlo, 24 h | inhibition, % at 12.6 µM | hit rate 1.2% among 360,000 | AID 652154, 2013;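 active = mean replicate inhibition at least 60% with every replicate also reaching 60%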;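 note: luciferase light reporting Pax8 driven TPO promoter activity; plate controls were median of neutral control wells for no effect and mitoxantrone controls for full effect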
# The depositor's hits bear a star; . = no result given. In the library only some 2.8% were active in any assay of this set; here they are far more common.
SMILES,HIF-2a block,TRPM1 prom inh,Shn3 inh set2,LMP1 NFkB inh,Peg3 promoter,PAX8 inh HTS
CN1CCN(C(=O)C[C@@H]2C=C[C@H](NC(=O)Cc3ccccn3)[C@@H](CO)O2)CC1,.,.,.,.,.,-12
C/C=C/c1ccc([C@@H]2[C@@H](CO)N(C(=O)CC)[C@@H]2CNC(=O)CC2CC2)cc1,.,.,.,.,.,-1
Nc1ccc(-c2nc3ccccc3[nH]2)cc1,-68,-6,-70,-6,-244,-83
CCOc1ccc(C(=O)Nc2cc(-c3nc4ccccc4[nH]3)ccc2Cl)cc1[N+](=O)[O-],27,-9,-11,-7,62*,22
CN(C)c1ccc(C=c2c3ccccc3n3c2c2c([n+]3C)CCCC2)cc1,93*,98*,91*,42*,102*,91*
COc1ccc(C(=O)C(CN2CCCC2)c2ccccc2)cc1 (centres undefined),-5,64*,11,-31,104*,.
CC[N+](C)(C)Cc1ccccc1Br,4,0,3,83*,2,-11
CCCCNc1c(-c2ccc(OC)c(SC3CCCCC3)c2)nc2cc(C)ccn12,-17,5,37,-2,56*,26
COc1ccc(NC(=O)Nc2ccc3c(c2)C(=O)N([C@@H](C)CO)C[C@H](C)[C@@H](CN(C)S(=O)(=O)c2ccc(C)cc2)OCCCC[C@H](C)O3)cc1,.,.,.,.,.,-3
CC(CN1CCOCC1)OC(=O)C(c1ccccc1)c1ccccc1 (centres undefined),5,0,9,4,22,.
CCOc1ccc(C(=O)Nc2cc(-c3nc4ccccc4[nH]3)ccc2C)cc1[N+](=O)[O-],-29,0,-6,6,25,.
O=C(CSc1nc2[nH]ncc2c(=O)n1-c1ccccc1)c1ccc2c(c1)OCCO2,7,1,17,-15,57*,4
O=C(N/N=C/c1ccccn1)c1cc(-c2ccc(Br)cc2)nc2ccccc12,-30,66*,55,3,75*,66*
Cc1noc(C)c1NC(=O)Nc1ccc2c(c1)C(=O)N([C@H](C)CO)C[C@H](C)[C@H](CN(C)C(=O)Nc1ccc3c(c1)OCO3)O2,.,.,.,.,.,-8
CC(C)C#Cc1ccc([C@@H]2[C@@H](CO)N(C(=O)C3CCC3)[C@H]2C#N)cc1,.,.,.,.,.,-14
COc1cccc(/C=N/NC(=S)Nc2cccc(S(=O)(=O)N(C)C)c2)c1,-40,-7,7,-1,-10,-17
CCCC(=O)N(C1CC(C)C(C#N)(C#N)C1(C#N)C#N)N(C)C (centres undefined),86*,83*,97*,28,107*,68*
O=C(c1ccco1)N(CCC(c1ccccc1)c1ccco1)Cc1ccc(F)cc1 (centres undefined),12,1,-10,6,27,.
CCOC(=O)N1C2CCC(C2)N1C(=O)OCC,-1,-3,93*,-9,0,-25
Oc1ccc(C[C@@H]2CNCCN2CCc2cc(C(F)(F)F)cc(C(F)(F)F)c2)cc1,2,1,-4,-10,103*,11
C[C@H](CO)N1C[C@H](C)[C@@H](CN(C)CC2CCCCC2)Oc2c(NS(=O)(=O)c3ccc(Cl)cc3)cccc2C1=O,.,.,.,.,.,-2
CCNC(=O)Nc1ccc2c(c1)C(=O)N(C)[C@@H]1CC[C@@H](CC(=O)NCc3ccc(F)cc3)O[C@@H]1CO2,.,.,.,.,.,8
C[C@H]1CN([C@@H](C)CO)C(=O)c2cc(NC(=O)C3CC3)ccc2O[C@@H]1CN(C)C(=O)Nc1ccc2c(c1)OCO2,.,.,.,.,.,-13
CC(C)NC(=O)N(C)C[C@H]1Oc2c(NC(=O)Nc3ccc(F)cc3)cccc2C(=O)N([C@H](C)CO)C[C@@H]1C,.,.,.,.,.,-22
COc1cc2c(cc1OC)C(c1ccc(-c3ccc(Cl)cc3Cl)o1)=NCC2,-4,22,18,4,45,.
CN1c2ccc(-c3cccc(C#N)c3)cc2[C@H]2[C@H](CCN2S(=O)(=O)c2ccc(F)cc2)[C@@H]1CO,.,.,.,.,.,-7
O=C(NCc1nc2ccccc2[nH]1)C1=C[C@@H](c2ccc(Br)cc2)C[C@@H](OCCCCO)O1,20,-1,11,5,8,9
CC(C)CC#Cc1ccc([C@@H]2[C@@H](CO)N3C(=O)CN(C(=O)NC4CCCCC4)C[C@H]23)cc1,.,.,.,.,.,-7
CCOC(=O)c1c(C)[nH]c(C(=O)COC(=O)[C@H](C)N2C(=O)C3CCCCC3C2=O)c1C (some centres undefined),1,17,93*,-3,5,-2

# Assay outcomes as filed in PubChem.
